Source: the supplement of paper PMC6555819

Tests used:
Assay in all cases: PBM binding z-score (relative to random genomic background probes); higher = stronger binding; sequences stand for … in GC…GCGATTGACAGCGTAGAATGAAGG
[1] = tested on: FXR:RXRa (NR concentration 270 nM, RXRa partner concentration 90 nM)
Method in brief: (§1)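 Regression normalization was applied to scanned fluorescence from custom Agilent 4×180K protein-binding microarrays. Before scanning, arrays were incubated 1 h with ligand-free nuclear receptor dimers, and binding was detected with antibodies against each partner (one per run). Binding z-scores use the random background probes as reference.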

[2] = tested on: LXRa:RXRa (NR concentration 270 nM, RXRa partner concentration 90 nM)
Method in brief: as §1

[3] = tested on: LXRa homodimer (NR concentration 270 nM)
Method in brief: as §1

[4] = tested on: LXRb:RXRa (NR concentration 270 nM, RXRa partner concentration 90 nM)
Method in brief: as §1

[5] = tested on: LXRb homodimer (NR concentration 270 nM)
Method in brief: as §1

[6] = tested on: PPARa:RXRa (NR concentration 270 nM, RXRa partner concentration 90 nM)
Method in brief: as §1

[7] = tested on: PPARg:RXRa (NR concentration 180 nM, RXRa partner concentration 90 nM)
Method in brief: as §1

[8] = tested on: PPARg:RXRa 270nM:90nM, anti-RXR (NR concentration 270 nM, RXRa partner concentration 90 nM)
Method in brief: as §1

[9] = tested on: PPARg:RXRa 30nM:10nM, anti-RXR (NR concentration 30 nM, RXRa partner concentration 10 nM)
Method in brief: as §1

[10] = tested on: PPARg:RXRa 90nM:30nM, anti-RXR (NR concentration 90 nM, RXRa partner concentration 30 nM)
Method in brief: as §1

[11] = tested on: PPARg:RXRa DBDmut IVT, anti-RXR (DBD mutation: RXRa K156A/R161A, NR concentration 270 nM, RXRa partner concentration 90 nM)
Method in brief: as §1

[12] = tested on: PPARg:RXRa IVT, anti-PPARg (NR concentration 270 nM, RXRa partner concentration 90 nM)
Method in brief: as §1

[13] = tested on: PPARg DBDmut:RXRa IVT, anti-PPARg (DBD mutation: PPARg1 K132A/R137A, NR concentration 270 nM, RXRa partner concentration 90 nM)
Method in brief: as §1

[14] = tested on: PPARg DBDmut IVT, anti-PPARg (DBD mutation: PPARg1 K132A/R137A, NR concentration 270 nM)
Method in brief: as §1

[15] = tested on: PPARg homodimer (NR concentration 180 nM)
Method in brief: as §1

[16] = tested on: PXR:RXRa (NR concentration 270 nM, RXRa partner concentration 90 nM)
Method in brief: as §1

[17] = tested on: PXR homodimer (NR concentration 270 nM)
Method in brief: as §1

[18] = tested on: RARa:RXR (NR concentration 270 nM, RXRa partner concentration 90 nM)
Method in brief: as §1

[19] = tested on: RARa homodimer (NR concentration 270 nM)
Method in brief: as §1

[20] = tested on: RARb:RXRa (NR concentration 270 nM, RXRa partner concentration 90 nM)
Method in brief: as §1

Sequence | PBM binding z-score [1] | PBM binding z-score [2] | PBM binding z-score [3] | PBM binding z-score [4] | PBM binding z-score [5] | PBM binding z-score [6] | PBM binding z-score [7] | PBM binding z-score [8] | PBM binding z-score [9] | PBM binding z-score [10] | PBM binding z-score [11] | PBM binding z-score [12] | PBM binding z-score [13] | PBM binding z-score [14] | PBM binding z-score [15] | PBM binding z-score [16] | PBM binding z-score [17] | PBM binding z-score [18] | PBM binding z-score [19] | PBM binding z-score [20]
GGAACGAGGGCATTCTAGTTGATAGCATGGCGAT | 1.44 | 1.08 | -0.665 | 0.264 | -0.166 | 1.21 | 0.871 | 0.642 | -0.247 | 0.231 | 3.02 | 2.04 | -0.851 | -0.214 | -0.294 | 1.53 | 0.396 | 0.248 | -0.43 | 1.58
TCGAGAAGGTTAGGGGCATTCAGAATGGCGTCGA | 0.95 | 0.839 | -0.359 | 1.38 | -0.293 | 1.83 | 0.297 | 1.19 | 2.23 | 1.43 | 1.15 | 0.162 | -1.01 | -0.967 | 0.818 | 0.866 | -0.0334 | 0.991 | 0.387 | 2.02
ATCTCTAGGTAAGGTTCAGTGAAAGATCGATAGA | 0.902 | 1.26 | 0.551 | 1.07 | 1.03 | 1.4 | 1.25 | 2.17 | 0.962 | 1.9 | 1.52 | 1.27 | 1.88 | 0.757 | 1.1 | 0.838 | 0.974 | 1.21 | 1.79 | 1.34
ACAGACAGGTGACGAAGGTAACTCAGGCTATCAT | -0.34 | -0.14 | -0.233 | -0.231 | -0.858 | 0.582 | 0.955 | 0.489 | -0.242 | 0.424 | 0.762 | 1.19 | 0.0336 | -0.57 | -0.168 | -0.208 | -0.237 | 0.144 | 0.0267 | 0.637
GCTCGGAGGACAAAGTCAGAGCTTTGTCCGTAGA | -0.547 | -0.56 | -0.429 | -0.512 | -0.588 | -0.568 | -1.55 | -0.786 | -1.61 | -0.843 | -1.01 | -0.327 | -0.892 | -1.25 | -0.791 | -0.547 | -0.9 | -0.547 | -1.22 | 0.845
CGAACTAGGTCATCCAGAACAGTGAATACATTGA | 4.08 | 2.69 | 0.739 | 2.14 | 0.118 | 4.64 | 7.99 | 6.91 | 4.38 | 6.42 | 8.45 | 8.49 | 6.73 | 4.45 | 3.59 | 1.48 | 0.368 | 2.32 | 0.855 | 3.83
CGTCAAAGTTGAAGGTAACGTAACAGAAAGCAGC | -0.11 | -0.00279 | -0.157 | 0.207 | -0.458 | 1.02 | 0.813 | 1.01 | 0.188 | 0.76 | 0.274 | 0.441 | 0.243 | 0.266 | 0.228 | 0.242 | -0.121 | 0.656 | 0.1 | 1.64
ACTCACGGGTCAACGAGGTTATAGCACGCGTATA | 6.65 | 4.67 | 0.969 | 4.03 | 0.564 | 5.34 | 4.39 | 4.55 | 1.72 | 3.08 | 1.79 | 2.88 | 0.756 | 1.16 | 4.09 | 5.33 | 4.27 | 5.51 | 1.43 | 4.27
CAAGCTAGGTCACCGGAAGGTCAAAGTCCGCATG | 6.4 | 6.14 | 4.88 | 5.32 | 0.898 | 5.38 | 5.86 | 5.76 | 2.96 | 4.67 | 4.7 | 5.3 | 0.445 | 0.749 | 9.68 | 6.22 | 2.44 | 7.91 | 3.45 | 5.53
AGAATGAGGTTATTAAGATCAGGGTATTGCGGTC | 1.3 | 1.29 | 0.345 | 1.09 | 0.122 | 2.46 | 1.41 | 1.62 | 0.322 | 0.93 | 3.41 | 2.66 | 0.601 | 0.558 | 1.18 | 1.21 | 1.07 | 1.28 | 0.859 | 1.32
TCTTGTAGACCAATAGAGGTTAAGAAAGTGCGCT | 0.806 | 3.66 | 0.598 | 1.84 | 0.292 | 2.14 | 0.00378 | 1.69 | 2.88 | 1.93 | 2.08 | 1.7 | 0.86 | 0.346 | 0.191 | 3.17 | 0.469 | 1.6 | 0.38 | 1.01
TCAGACATGTGAAGGTAACTCAGGTACGCAGTCG | 0.329 | 1.23 | -0.167 | 0.691 | -0.43 | 0.662 | 0.745 | 1.37 | 3.48 | 2.63 | 1.82 | -0.0574 | 0.0996 | 0.0128 | -0.0995 | 0.383 | -0.196 | 0.493 | 0.114 | 0.199
AATACAGGGTCACTAGGCGAGAGTAGGTACGAAT | 6.08 | 4.92 | 1.02 | 3.94 | 1.26 | 5.66 | 7.02 | 6.14 | 2.65 | 4.89 | 3.92 | 5.14 | 1.72 | 0.921 | 2.09 | 3.16 | 0.858 | 4.27 | 1.4 | 4.29
